# Laboratory results as given in article PMC5540273 (PLoS ONE, 2017).
# Experiments:
# Settings in all cases: concentration: 1 μM, replicates: in singlicate; n = 1
# EPHB4 = system: EPHB4
# EPHB6 = system: EPHB6
# ERBB2 = system: ERBB2
# ERBB3 = system: ERBB3
# ERBB4 = system: ERBB4
# ERK1 = system: T1, ERK1
# T1 construct: gene MAPK3
# ERK2 = system: T2, ERK2
# T2 construct: gene MAPK1
# ERK3 = system: T3, ERK3
# T3 construct: gene MAPK6
# ERK4 = system: T4, ERK4
# T4 construct: gene MAPK4
# ERK5 = system: T5, ERK5
# T5 construct: gene MAPK7
# ERK8 = system: T6, ERK8
# T6 construct: gene MAPK15
# ERN1 = system: ERN1
# FAK = system: T7, FAK
# T7 construct: gene PTK2
# FER = system: FER
# FES = system: FES
# FGFR1 = system: FGFR1
# FGFR2 = system: FGFR2
# FGFR3 = system: FGFR3
# FGFR4 = system: FGFR4
# FGR = system: FGR
# 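Note: KINOMEscan kinase panel screen.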
Structure (SMILES),%Inh (EPHB4) [%],%Inh (EPHB6) [%],%Inh (ERBB2) [%],%Inh (ERBB3) [%],%Inh (ERBB4) [%],%Inh (ERK1) [%],%Inh (ERK2) [%],%Inh (ERK3) [%],%Inh (ERK4) [%],%Inh (ERK5) [%],%Inh (ERK8) [%],%Inh (ERN1) [%],%Inh (FAK) [%],%Inh (FER) [%],%Inh (FES) [%],%Inh (FGFR1) [%],%Inh (FGFR2) [%],%Inh (FGFR3) [%],%Inh (FGFR4) [%],%Inh (FGR) [%]
COc1ccc(Nc2nccc(N3CCC(NC(=O)C(C)c4ccc(Cl)cc4)C3)n2)cc1 (centres unmarked) [GSK1379735],7,18,11,9,0,0,0,0,0,0,44,0,0,28,12,8,36,17,3,10
CNc1cc(-c2ccc3c(N)n[nH]c3c2)nc(N)n1 [GSK2224810],19,0,32,0,0,0,0,3,7,0,0,0,0,19,9,0,0,28,7,24
O=C(Nc1n[nH]c2nc(-c3ccco3)c(Br)cc12)C1CCN(Cc2ccccc2)C1.O=C(O)[C@H](O)[C@@H](O)C(=O)O (centres unmarked) [SB-742034],0,34,0,0,13,8,1,0,0,0,2,19,4,0,0,23,0,0,10,6
COc1ccc(-c2coc3ccc(-c4nnc(C)o4)cc23)cc1,24,0,0,0,0,0,0,0,1,1,0,0,0,0,22,0,4,4,0,36
COc1ccc(CSc2nnc(-c3ccc4ncsc4c3)o2)cc1C(F)(F)F,18,0,0,0,0,0,30,0,0,0,57,0,0,0,14,5,0,0,0,27
COC(=O)c1cccc(NC(=O)NC2CCN(c3ccnc(Nc4ccc(OC)cc4)n3)C2)c1 (centres unmarked) [GSK1379746],19,37,65,24,23,0,0,5,2,6,0,5,0,13,0,0,0,0,4,11
Cc1cccc2c(-c3ccncn3)c(-c3ccc(F)cc3)nn12 [GW515532],2,21,0,0,0,0,0,0,1,0,100,1,0,8,0,15,0,0,0,1
CS(=O)(=O)Cc1ccc(Nc2nccc(-c3c(-c4cccc(NC(=O)C5CCCCC5)c4)nn4ncccc34)n2)cc1 [GSK350559],0,42,25,22,74,2,0,0,3,0,0,33,0,8,0,0,41,16,6,27
Cc1c(Cn2c3ccccc3n3c(=O)cc(N4CCOCC4)nc23)cccc1C(F)(F)F [GSK2306394],0,0,0,0,60,36,0,0,100,0,26,10,0,6,0,4,2,0,0,0
CCCCc1nn2ncccc2c1-c1ccnc(NC2CC2)n1 [GW684374],4,39,21,0,16,0,0,3,27,0,0,0,0,0,0,0,0,5,0,7
Nc1nccc(-c2c(-c3ccc(F)cc3)ncn2C2CCN(Cc3ccccc3)CC2)n1 [SB-219980],17,58,18,0,19,0,21,0,0,0,0,41,0,0,23,0,0,0,0,18
Cc1ccc(NC(=O)Nc2ccc(Cl)c(C(F)(F)F)c2)cc1-c1ccc(C(=O)Nc2ccncc2)cc1 [GSK1398470],12,18,0,0,6,15,12,10,10,0,0,25,0,22,15,0,12,23,11,19
Cc1nccc(-c2c(-c3ccc(F)cc3)ncn2CCCN2CCOCC2)n1.Cl [SB-282975],0,15,0,34,0,6,8,0,96.5,25,9,0,35,26,12,38,22,33,0,0
Cc1ccccc1Cn1ccn2c(=O)cc(N3CCOCC3)nc12 [GSK2269905],19,0,23,0,20,4,0,15,14,0,0,0,0,18,9,0,2,0,19,31
COc1ccc(CSc2nnc(-c3ccc4nccn4c3)o2)cc1C(F)(F)F,16,0,0,9,0,0,0,18,0,1,39,0,0,4,14,4,4,0,0,19
CS(=O)(=O)CCNCc1nc(-c2ccc3ncnc(Nc4ccc5c(cnn5Cc5ccccc5)c4)c3c2)cs1.Cl.Cl [GW569716],8,21,100,98,92.4,4,10,0,0,0,0,0,0,0,0,0,0,0,8,24
COc1cccc(C2=C(Nc3cc(Cl)c(O)c(Cl)c3)C(=O)NC2=O)c1 [SB-390767],18,46,0,3,4,0,0,0,0,0,37,17,0,0,0,0,53,41,29,22
COc1nccc(-c2c(-c3ccc(F)cc3)ncn2CCCN2CCOCC2)n1 [SB-282852],0,17,40,46,4,0,0,0,0,0,4,16,0,0,0,46,0,0,0,1
Cc1ccc(NC(=O)Nc2ccccc2)cc1-c1ccc(C(=O)Nc2ccncc2)cc1 [GSK1398471],26,12,0,0,0,6,0,8,18,0,0,0,0,20,20,0,0,18,13,34
COc1ccc2cc(-c3nc(-c4ccccc4C(C)C)[nH]c3-c3ccncc3)ccc2c1 [SB-660566],6,0,5,0,52,0,0,0,15,0,0,14,0,0,0,0,12,13,20,21
COC(=O)C(NC(=O)NC1CCN(c2ccnc(Nc3ccc(F)cc3)n2)C1)c1ccccc1 (centres unmarked) [GSK1379712],6,92,20,0,0,2,0,0,24,13,0,4,0,19,0,0,0,7,19,8

Structure (SMILES),%Inh (EPHB4) [%],%Inh (EPHB6) [%],%Inh (ERBB2) [%],%Inh (ERBB3) [%],%Inh (ERBB4) [%],%Inh (ERK1) [%],%Inh (ERK2) [%],%Inh (ERK3) [%],%Inh (ERK4) [%],%Inh (ERK5) [%],%Inh (ERK8) [%],%Inh (ERN1) [%],%Inh (FAK) [%],%Inh (FER) [%],%Inh (FES) [%],%Inh (FGFR1) [%],%Inh (FGFR2) [%],%Inh (FGFR3) [%],%Inh (FGFR4) [%],%Inh (FGR) [%]
O=C(Nc1n[nH]c2nc(-c3cccs3)c(Br)cc12)C1CC1 [SB-735297],0,39,0,0,0,0,0,0,0,0,87,0,0,0,10,0,0,0,0,13
CCc1ccc(-c2ccc3c(c2)-c2n[nH]cc2S(=O)(=O)N3C)cc1,8,0,40,15,0,0,7,0,0,5,0,0,,6,2,6,0,0,0,9
O=C1NC(=O)C(c2ccc(Cl)cc2)=C1Nc1ccc(O)cc1 [SB-340867],0,0,0,0,26,0,0,0,0,0,29,0,0,4,0,0,0,0,0,12
CNc1nc(-c2ccc3c(N)n[nH]c3c2)cc(N2C[C@@H](C(=O)NC3CCCCC3)OC[C@H]2C)n1 [GSK2375584],14,0,27,15,24,0,1,0,8,0,0,0,0,34,0,13,27,27,7,17
CC(=O)c1cccc(NC(=O)NC2CCN(c3ccnc(Nc4ccc(F)cc4)n3)C2)c1 (centres unmarked) [GSK1379710],4,19,15,8,6,0,0,0,30,12,0,19,0,3,0,0,0,6,11,0
Cc1ccc(-c2nc(Nc3ccncc3)c3ccccc3n2)s1 [GSK189015],22,2,0,0,31,17,100,0,0,0,52,22,27,6,19,15,30,28,5,22
COc1cccc(CNC(=O)NC2CCN(c3ccnc(Nc4ccc(F)cc4)n3)C2)c1 (centres unmarked) [GSK1379723],2,15,2,0,22,0,0,10,0,0,60,4,0,6,0,0,3,15,10,8
COc1cc2ncnc(Nc3cccc(Br)c3)c2cc1OC.Cl [GI230329],21,3,97.1,41,72,0,0,6,22,0,0,2,0,31,0,0,22,11,0,26
Fc1ccc(-c2nc[nH]c2-c2ccncc2)cc1 [SB-217360],0,3,41,5,10,2,0,0,12,0,4,43,0,23,0,0,0,0,0,0
c1ccc(-c2ccnc3[nH]ccc23)cc1 [SB-693578],1,29,33,14,0,0,3,0,1,0,0,11,0,0,0,0,0,7,13,2
Cc1c(Cn2c(C)c(C)n3c(=O)cc(N4CCOCC4)nc23)cccc1C(F)(F)F [GSK2328680],14,0,0,16,4,0,0,8,0,0,8,9,0,15,0,0,41,6,0,20
Cc1ccc(NC(=O)Nc2ccc(Cl)cc2)cc1-c1ccc(C(=O)Nc2ccncc2)cc1 [GSK1398472],23,2,25,0,0,0,0,15,3,0,0,0,0,15,0,0,39,13,14,18
CC(=O)c1c(C)c2cnc(Nc3ccc(N4CCNCC4)cn3)nc2n(C2CCCC2)c1=O,23,17,9,0,0,0,0,89,25,0,17,0,0,4,0,2,0,0,0,20
CNCc1ccc2nc(NC(=O)c3ccc(C(C)(C)C)cc3)cn2c1,1,6,17,31,9,1,0,0,0,6,2,9,3,1,1,0,0,6,0,0
Cn1cncc1C(=O)NC1CCN(c2ccnc(Nc3ccc(F)cc3)n2)C1 (centres unmarked) [GSK1379717],14,15,0,0,5,0,0,0,0,0,0,0,0,0,0,0,0,7,1,22
COc1ccc(Nc2nccc(NCCNC(=O)Nc3cc(C)ccc3C)n2)cc1 [GSK1379899],8,0,1,0,0,1,0,0,0,0,43,0,0,17,4,11,15,0,0,14
CSc1ccc(-c2nc3n(c2-c2ccncc2)CCC3)cc1 [SKF-105561],21,15,0,0,3,0,0,0,0,0,1,0,0,0,28,1,0,0,0,25
COc1ccc(Nc2nccc(N3CCC(NC(=O)C(C)c4ccc(Cl)cc4)CC3)n2)cc1 (centres unmarked) [GSK1379812],0,100,19,19,0,0,4,2,0,0,0,0,0,46,19,0,0,30,4,5
O=c1cc(N2CCOCC2)nc2n(Cc3cccc(Cl)c3Cl)c3ccccc3n12 [GSK2299009],0,33,6,0,10,0,15,26,45,0,0,18,0,49,0,31,4,10,21,17
O=C(Nc1n[nH]c2nc(-c3cccs3)c(Br)cc12)C1CCCC1 [SB-743341],22,22,0,3,0,0,10,9,0,0,61,43,1,20,18,28,0,2,3,23
O=C(Nc1n[nH]c2cc(-c3ccsc3)ccc12)C1CC1 [SB-732932],9,18,0,5,9,0,7,0,1,3,92.4,8,6,0,0,1,0,3,0,13
